Compound activity: PubChem BioAssay, National Center for Advancing Translational Sciences (NCATS)
Rows were chosen to be rich in hits. Some 8.1% of all compounds tested hit in one or more screens of this group.
Epigenetic reg: Quantitative High-Throughput Screen for Regulators of Epigenetic Control. Potency, µM (top dose mostly 53.9 µM), inactives show top-dose GFP activation, hits mostly activators. murine LDR cells, GFP reporter derepression, 30 h. hit rate 0.2% among 280,000. AID 1865, 2009; further: % of control where 0% means no effect; nearly all actives have a fitted effect of over 60% in size
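Murine LDR cells bearing a silenced CMV-driven GFP reporter were exposed to compound for 30 h at 37 C. After PBS washes, GFP-positive cells (20-120 um objects) counted by laser-scanning microplate cytometry.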
PINK1 modulator: A Quantitative High throughput Screen to Identify Chemical Modulators of PINK1 Expression | hit rate 0.2% among 410,000 | Potency, µM (doses to about 76.6 µM), for the others: at the top dose activation (PINK1 increase), hits mostly activators | PINK1 immunofluorescence, high-content cytometry, 24 h; active means well fitted activation curve with a large enough effect; inconclusive means small, poorly fitted or top-dose-only effect; cell line not stated here; further: % of control where 0% means no effect; nearly all actives have a fitted effect of over 65% in size
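Compound titrations (5 concentrations, 24 h) on a stable cell line; DMSO and CCCP controls. Endpoint: fixed-cell PINK1 immunofluorescence with mitochondrial, cell and nuclear markers, scanned by microplate cytometer.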
RORgamma inh: qHTS for inhibitors of ROR gamma transcriptional activity; Nuclear receptor ROR-gamma (Mus musculus), P51450; Drosophila S2 Gal4-RORgamma UAS-luciferase reporter, 20 h; Potency, µM (series often up to 53.6 µM), without a hit: top-dose activity change, negative = inhibition, hits mostly inhibitors; hit rate 5.4% among 310,000; AID 2551, 2010; further: on the % scale 0 is the no-effect control and ±100 the full control effect; nearly all actives have a fitted effect of over 60% in size
Target sequence (P51450 whole entry, looked up, the tested form may be a part): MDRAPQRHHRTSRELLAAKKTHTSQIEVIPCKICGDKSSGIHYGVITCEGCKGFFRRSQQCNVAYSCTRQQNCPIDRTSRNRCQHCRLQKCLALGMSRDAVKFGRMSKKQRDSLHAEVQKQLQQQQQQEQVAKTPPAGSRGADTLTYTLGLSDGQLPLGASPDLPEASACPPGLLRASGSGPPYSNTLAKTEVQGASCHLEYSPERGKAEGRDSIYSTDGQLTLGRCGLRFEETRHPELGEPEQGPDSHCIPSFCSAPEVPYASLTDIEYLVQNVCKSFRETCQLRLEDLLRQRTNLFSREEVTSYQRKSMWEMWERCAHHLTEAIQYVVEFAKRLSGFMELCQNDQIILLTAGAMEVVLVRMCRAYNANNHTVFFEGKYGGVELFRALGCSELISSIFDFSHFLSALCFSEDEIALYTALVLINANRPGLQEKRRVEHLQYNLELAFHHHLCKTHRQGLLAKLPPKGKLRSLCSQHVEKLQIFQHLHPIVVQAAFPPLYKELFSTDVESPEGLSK
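Luminescence from a UAS-regulated Photinus luciferase reporter in stably transfected Drosophila Schneider cells is measured; decreased signal marks ROR gamma inhibition. Fusion expression is induced by 700 uM copper sulfate for 20 hr.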
ClpP mod: qHTS Assay for Activators of ClpP; purified B. subtilis ClpP, FRET peptide cleavage, 20 min; AID 651965, 2013; hit rate 1.9% among 340,000; ATP-dependent Clp protease proteolytic subunit (Bacillus subtilis (strain 168)), P80244; Potency, µM (series often up to 57.5 µM), inactives show top-dose activity change, negative = active; active means well fitted falling curve with a large enough effect; inconclusive means small, poorly fitted or top-dose-only effect; inactive means no such curve, though single readings can be large or run the other way; further: the source files actives as falling curves though it sought activators and does not explain the sign; nearly all actives have a fitted effect of over 65% in size
Target sequence (P80244 whole entry, looked up): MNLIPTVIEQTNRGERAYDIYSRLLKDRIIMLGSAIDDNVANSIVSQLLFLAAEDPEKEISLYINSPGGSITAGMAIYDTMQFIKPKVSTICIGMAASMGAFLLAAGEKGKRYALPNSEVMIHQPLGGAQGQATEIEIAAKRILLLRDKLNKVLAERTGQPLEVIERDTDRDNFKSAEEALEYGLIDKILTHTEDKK
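Buffer: 100 mM Tris/HCl pH8, 100 mM KCl, 0.05% low protease BSA, 2.5% glycerol, 0.01% Tween-20. ClpP 10 microg/mL final; 20 min RT; delta FRET normalized to ADEP and DMSO controls.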
Gal4-VP16 FLuc: VP16 counterscreen qHTS for inhibitors of ROR gamma transcriptional activity. Drosophila S2 Gal4-VP16 UAS-luciferase, luminescence, 20 h. AID 2546, 2010. Potency, µM (top dose mostly 53.6 µM), for the others: at the highest dose activity, negative = inhibition, most hits filed as inhibitors. hit rate 3.5% among 310,000;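 further: Gal4-VP16 expression switched on by copper sulfate through the metallothionein promoter; on the % scale 0 is the no-effect control and ±100 the full control effect; nearly all actives have a fitted effect of over 50% in size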
Sfp inh: qHTS Assay for Inhibitors of Bacillus subtilis Sfp phosphopantetheinyl transferase (PPTase). hit rate 3.5% among 310,000. Biochemical Sfp PPTase activity, qHTS. Potency, µM, without a hit: largest response in the series, negative = inhibition, actives largely listed as inhibitors. AID 1490, 2009. 4'-phosphopantetheinyl transferase ffp (Bacillus subtilis), Q9F4F7;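 further: the enzyme is Sfp with the accession as filed and its product quenches rhodamine fluorescence; 0% = enzyme reaction without inhibitor and -100% = no enzyme wells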
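Compounds were incubated with enzyme (final 15 nM) for 15 min at room temperature before substrate addition started the reaction. Fluorescence at 525 nm excitation, 598 nm emission was recorded immediately and after 30 minutes.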
An asterisk follows results filed as active; ? = inconclusive; nt = no result shown; ! = a repeat was not active; [ ] = remark or other dose. Unless noted, the call rests on the fitted dose curve; in most records, active means well fitted curve in the direction sought with a large enough effect; inconclusive means small, poorly fitted or top-dose-only effect, or another doubt; inactive means no such curve, though single readings can be large; an effect the other way counts as inactive or inconclusive. Potency means the concentration at half of the fitted maximal effect.

SMILES	Epigenetic reg	PINK1 modulator	RORgamma inh	ClpP mod	Gal4-VP16 FLuc	Sfp inh
O=C(CCc1ccccc1)NCc1ccc2c(c1)CCN2C(=O)c1ccc(Cl)cc1	-1.3%	1.2%	nt	0.4%	nt	nt
Cc1cc(NC(=O)c2ccc(Br)o2)cc(-c2nc3ccccc3o2)c1O	?	-0.2%	nt	0.6%	nt	nt
O=C(CCSc1ccc(Cl)cc1)c1ccco1	nt	0.9%	11.2µM*	-0.8%	?	7.9%
Cc1cc(O)c(C(C)C)cc1N=Cc1cc([N+](=O)[O-])ccc1O	1.1%	1.2%	10µM*	-2.1%	?	14.1µM*
Cc1nc(-c2coc3c(CN(C)C)c(O)ccc3c2=O)cs1	2.4%	3.6%[38.3 µM]	-0.5%	31.6µM*	-5.8%	7.9%
CN(Cc1ccco1)c1ncncc1-c1ccccc1Cl	nt	2.7%	-25.8%	nt	-6.8%	79.4µM*
COc1cc(SC)ccc1C(=O)Nc1nccs1	0.0%	-0.8%	7.94µM*	nt	?	-4.5%
CCCN1CCN(C(=O)Cn2c(-c3cccs3)cc3cc(F)ccc32)CC1	-1.7%	0.2%	nt	4.2%	nt	nt
C=CCNC(=S)Nc1ccc(Cl)cc1F	-1.1%	0.4%	14.1µM*	-1.8%	-10.2%	15.8%
CC(=O)Nc1nonc1-c1nc2ccccc2n1N(C(C)=O)C(C)=O	-3.8%	2.9%	26.4%	28.2µM*	6.2%	-5.1%
CCC1c2ccc(C)n2CCN1C(=O)Nc1ccccc1C(=O)OC (stereo not drawn)	4.2%	-0.4%	-15.9%	35.5µM*	12.6%	-4.9%
O=C(CCCn1c(=O)c2ccccc2n(Cc2cccc(Cl)c2)c1=O)NCCc1ccc(Cl)cc1	-0.9%	4.7%	nt	-21.1%	nt	nt
CC(C)(C)NC(=O)NC(=O)CSc1ncn[nH]1	3.3%	-0.3%	1.5%	nt	2.6%	11.3%
CC(C)C(=O)Nc1cc(C(F)(F)F)ccc1N1CCOCC1	-5.0%	-0.2%[38.3 µM]	36.7%	-0.8%	1.0%	9.7%
CCCC[n+]1ccn(C2=C([O-])c3ccccc3C(=O)/C2=N\S(=O)(=O)c2ccc(Cl)cc2)c1	-2.4%	-0.5%	1.58µM*	0.5%	?	0.9%
O=C(CNC(=S)N(Cc1ccccc1)Cc1ccccc1F)NCc1ccc(Cl)cc1	0.0%	29.6%	2µM*	nt	-15.4%	16.9%
CC(C)c1ccc2c(c1)CC[C@H]1[C@](C)(CN)CCC[C@]21C	1.0%	-0.6%	11.2µM*	-1.5%	?	-27.7%
Cc1cc2ccccn2c1C(=S)NC(=O)c1ccccc1	1.1%	0.8%	3.16µM*	4.9%	3.55µM*	1.4%
CCCn1c(-c2ccc(F)cc2)nc2c(NCC(C)(C)CN(C)C)nc(C)nc21	4.5%	nt	-22.0%	nt	-2.7%	-4.4%
COc1ccc(-c2nc(CN3CCN(Cc4cccc(F)c4)CC3)c(C)o2)cc1	nt	4.0%	?	nt	-28.1%	13.0%
CC(C)(C)OC(=O)NCc1ccc(NC(=O)c2nc[nH]c2C(=O)N[C@@H](Cc2ccccc2)C(=O)OC(C)(C)C)cc1	-1.6%	4.5%	7.08µM*	-25.3%	11.2µM*	24.7%
O=C(c1cccn2c(=O)c3cc(Cl)ccc3nc12)N1CCOCC1	0.0%	?	1.9%[0.365 µM]	17.8µM*	nt	4.1%
COc1ccc(C2c3ccc4ccccc4c3Oc3ncn(CCCN(C)C)c(=N)c32)cc1 (stereo not drawn)	nt	-2.2%	10µM*	nt	?	-11.5%
CCCOc1ccc(C(=O)NNC(=S)NC(=O)c2ccco2)cc1	2.0%	-1.0%	-33.7%	-3.4%	-19.8%	3.2%
O=C(Cn1nc2ccccc2n1)N1CCOc2ccc(CN3CCc4sccc4C3)cc2C1	nt	-1.0%	nt	nt	nt	nt
SMILES	Epigenetic reg	PINK1 modulator	RORgamma inh	ClpP mod	Gal4-VP16 FLuc	Sfp inh
COc1ccc(-c2cc(C(=O)O)c3ccccc3n2)c(OC)c1	-0.1%	0.6%	-12.2%	-13.4%	-2.9%	5.3%
O=C(COC(=O)/C=C/c1ccco1)Nc1cccc([N+](=O)[O-])c1	-0.9%	3.8%	18.6%	-2.5%	3.2%	31.6µM*
CCS(=O)(=O)N1CC(=O)N(c2cccc(C)c2C)C(C)(C(=O)NC2CCCCCC2)C1 (stereo not drawn)	-0.2%	-1.5%	nt	1.0%	nt	nt
O=C(Nc1nnc(-c2ccccc2)o1)NC1CCCCC1	2.9%	-1.0%	2.51µM*	?	4.47µM*	7.6%
CCOc1ccc(NC(=O)CC2SC(=O)N(c3ccccc3)C2=O)cc1 (stereo not drawn)	0.9%	-0.2%	?	1.4%	?	10µM*
COc1ccc2ccccc2c1CN1CCOc2ccc(CN3CCN(CCO)CC3)cc2C1	nt	-0.2%	nt	nt	nt	nt
C/C(=N\NC(=O)c1ccc(C)cc1)c1c(C)[nH]n(-c2ccccc2)c1=O	nt	-0.3%	1.26µM*	13.2%	1.58µM*	11.2%
Cc1cc(=O)[nH]c(SCC(=O)Nc2nc3ccccc3s2)n1	-1.2%	1.6%	?	-2.1%	6.2%	79.4µM*
COc1ccccc1NC(C)C(=O)c1c[nH]c2ccccc12 (stereo not drawn)	nt	0.4%	nt	0.2%	nt	nt
O=C(NNC1=NCCC1)c1cccc(S(=O)(=O)N2CCCC2)c1	1.0%	-0.6%	8.91µM*	nt	?	19.2%
Cc1cc(C(=O)N/N=C/c2ccccc2)c(C)o1	3.6%	0.1%	-3.3%	nt	1.2%	13.9%
Cc1ccc(C)c(OCC(=O)O/N=C(\N)c2ccccn2)c1	-1.0%	-0.3%	15.1%	2.4%	5.4%	-0.6%
COc1cc(OC)c(C(=O)O/N=C(\N)c2ccccn2)cc1OC	nt	-0.6%	27.0%	-0.8%	2.1%	6.5%
Cc1sc2ncnc(N/N=C/c3ccc(O)cc3)c2c1C	0.0%	-0.5%	15.8µM*	-2.9%	4.47µM*	-8.6%
COc1cc2[nH]c(=S)n(Cc3ccccc3)c(=O)c2cc1OC	1.7%	10.5%	3.16µM*	-10.6%	5.01µM*	?
c1cnc(N2CCN(c3ncc4c(n3)CCNC4)CC2)nc1	-10.4%	2.7%	nt	-0.9%	nt	nt
CCOc1ccc(Nc2c(S(=O)(=O)c3ccccc3)cnc3ccc(CC)cc23)cc1	0.0%	11.2%	nt	0.0%	nt	nt
CCN(CC)CCn1c(NCc2ccccn2)nc2ccccc21	4.9%	0.0%[38.3 µM]	-23.9%	0.9%	0.1%	?
CCn1nc(-c2ccccc2C)nc2c(=O)n(C)c(=O)nc1-2	nt	-0.8%	nt	-1.6%	nt	nt
COc1cccc(OC)c1NC(=O)CN1CCN(C)CC1	nt	-1.1%	-7.2%	nt	2.4%	79.4µM*
